ALOX12 inhib: qHTS Assay for Inhibitors of 12-hLO (12-human lipoxygenase) | Polyunsaturated fatty acid lipoxygenase ALOX12 (Homo sapiens), P18054 | purified 12-hLO, xylenol orange hydroperoxide absorbance | Potency, µM (highest dose often 57.1 µM), without a hit: at the highest dose activity change, negative = inhibition, most hits filed as inhibitors | hit rate 0.12% among 150,000 | AID 1452, 2008; further: potency means the concentration at half of the fitted maximal effect; nearly all actives have a fitted effect of over 55% in size
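Purified human 12hLO (150 nM), preincubated 15 min with compound, then 40 uM arachidonic acid for 30 min, room temperature, Hepes pH 7.0 with 0.01% Triton X-100. Hydroperoxide detected by ferrous iron/xylenol orange; 573/405 nm absorbance ratio gives reaction progress.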
15-hLO-2 inh: qHTS Assay for Inhibitors of 15-hLO-2 (15-human lipoxygenase 2); Polyunsaturated fatty acid lipoxygenase ALOX15B (Homo sapiens), O15296; purified 15hLO-2, xylenol orange hydroperoxide absorbance; Potency, µM (titrated, usually from 57.1 µM), inactives show at the highest dose activity change, negative = inhibition, actives largely listed as inhibitors; hit rate 0.56% among 110,000; AID 881, 2007; further: potency means the concentration at half of the fitted maximal effect; nearly all actives have a fitted effect of over 60% in size
Target sequence (O15296 whole entry, looked up): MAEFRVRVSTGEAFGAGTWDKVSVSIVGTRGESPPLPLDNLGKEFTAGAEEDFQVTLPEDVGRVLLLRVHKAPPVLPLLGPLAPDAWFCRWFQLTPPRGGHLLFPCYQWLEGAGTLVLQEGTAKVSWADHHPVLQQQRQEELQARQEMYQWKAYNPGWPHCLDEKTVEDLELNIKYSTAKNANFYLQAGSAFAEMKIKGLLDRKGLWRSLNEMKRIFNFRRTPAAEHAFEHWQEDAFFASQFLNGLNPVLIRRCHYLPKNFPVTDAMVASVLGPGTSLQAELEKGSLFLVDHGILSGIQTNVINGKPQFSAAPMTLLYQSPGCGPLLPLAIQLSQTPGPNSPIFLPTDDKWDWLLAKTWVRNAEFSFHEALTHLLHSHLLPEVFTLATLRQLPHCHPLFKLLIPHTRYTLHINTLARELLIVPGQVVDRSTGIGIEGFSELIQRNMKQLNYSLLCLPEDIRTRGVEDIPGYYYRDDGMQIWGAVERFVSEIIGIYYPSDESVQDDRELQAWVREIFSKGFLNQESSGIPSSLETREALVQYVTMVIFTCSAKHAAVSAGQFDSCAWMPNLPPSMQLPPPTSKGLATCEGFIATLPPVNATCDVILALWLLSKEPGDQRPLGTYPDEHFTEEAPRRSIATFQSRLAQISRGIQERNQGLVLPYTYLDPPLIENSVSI
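Screening format was qHTS against 50 nM purified 15hLO-2 in Hepes pH 7.5 with detergent. Activity follows hydroperoxide formation from 45 uM arachidonic acid, measured as 573:405 nm absorbance ratio of the ferric-xylenol orange complex.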
PNC assembly inh: High Content Assay for Compounds that inhibit the Assembly of the Perinucleolar Compartment | hit rate 3.1% among 140,000 | PC3M PTB-GFP, PNC prevalence imaging, 16 h; active compounds read low | activity change (PNC), negative = inhibition, % at 10 µM;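 active means readout at or below -70, meaning at least 70% loss of cells showing the perinucleolar compartment, a nuclear body marking cancer cells; inconclusive means readout between -30 and a set limit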;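 further: plate controls were DMSO wells for no effect and camptothecin positive control wells for full effect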
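Read-out is percentage of cells bearing a perinucleolar compartment, from automated 20x imaging of fixed, Hoechst-stained PC3M PTB-GFP cells. Cells were seeded 4 h, then exposed 16 h to compound (23 nl of library stock) in duplicate plates.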
Active calls of the source: *; ? = inconclusive; nt = not tested or not shown; [ ] = another dose, or the depositor's remark. This is a sample that favours compounds with a hit; in the whole collection about 3.2% have one here. Unless noted, the call rests on the fitted dose curve; in most records, active means well fitted curve in the direction sought with a large enough effect; inconclusive means small, poorly fitted or top-dose-only effect, or another doubt; inactive means no such curve, though single readings can be large; an effect the other way counts as inactive or inconclusive. Unless noted, on the % scale 0 is the no-effect control and ±100 the full control effect.

SMILES	ALOX12 inhib	15-hLO-2 inh	PNC assembly inh
C/C=C/c1ccc(OCCCNC2CCCC2)c(OC)c1	-7%	14%	?
CC1=C(C(=O)Nc2ccc(C)cc2C)C(c2ccc(C)o2)NC(=S)N1 (stereo unspecified)	-2%	nt	?
CCn1c(SCC(=O)C(C)(C)C)nnc1-c1cnccn1	1%	nt	-100*
CCCn1c(-c2ccc(F)cc2)nc2c(NC3CCN(Cc4ccccc4)CC3)nc(C)nc21	-8%	55%	nt
COc1cccc(-c2cncnc2NC2CCNCC2)c1	nt	1%	nt
Cc1ccccc1C(=O)N1CCc2cc(-c3nc(NC(=O)Cc4ccc5c(c4)OCO5)sc3C)ccc21	6%	nt	-9
C[C@@H](C(=O)Cc1ccc2ccccc2c1)[C@@H]1C[C@@]1(C)[C@@H](NP(=O)(c1ccccc1)c1ccccc1)c1ccccc1	-4%	-3%	nt
C/C(=N\NC(=S)NCc1ccccc1)c1ccc2ccccc2c1	?	nt	-99*
CN1CCN(c2ccnc(-c3ccc(N(C)C)cc3)n2)CC1	nt	-7%	nt
O=C(CNCC1CCCO1)Nc1ccccc1-n1cccc1 (stereo unspecified)	-3%	nt	?
CCn1c(NC(=S)Nc2ccccc2)nc2ccccc21	?	25µM*	36
NS(=O)(=O)c1ccc(CCNC(=O)c2cccnc2)cc1	0%	nt	-100*
CCN(CC)c1ccc(/C=C(/C#N)C(=O)NCc2ccccc2)o1	-11%	nt	-90*
O=C(COn1nnc2ccc(C(F)(F)F)cc21)Nc1c(Cl)cccc1Cl	-1%	nt	?
Cc1sc2ncn(CC(=O)NCCN3CCOCC3)c(=O)c2c1S(=O)(=O)N1CCC(C)CC1	6%	2%	-24
Cc1ccc(S(=O)(=O)NC2CCC(C(=O)O)CC2)cc1 (stereo unspecified)	3%	12%	-103*
c1nnc(NCNc2nncs2)s1	2%[11.4 µM]	-9%[11.4 µM]	nt
c1ccc(-c2ccccc2-c2nc(-c3cccnc3)no2)cc1	0%	23%	-101*
Cc1[nH]n(-c2ccccc2)c(=O)c1/C=N/c1ccccn1	6%	7%	44
Cc1ccc(S(=O)(=O)Nc2ccc(C(=O)OCC(=O)N(CCC#N)c3ccccc3)cc2)cc1C	-1%	nt	-87*
CCCOC(=S)N/C(=N\S(=O)(=O)c1ccccc1)c1ccccc1	1%	-18%	-22
COC(=O)CCS(=O)(=O)c1ccc(NC(C)=O)cc1	13%	-1%	-11
CC1(C)Cc2c(C#N)c(OCC(=O)c3ccccc3)nc(-c3ccoc3)c2CO1	-7%	?	-22
COc1ccc(NC(=O)c2ccccc2NC(=O)NC2CCCCC2)cc1	0%	-20%	?
COc1ccc(-c2cc(C(=O)NCc3cn(C)nc3C)c3ccccc3n2)cc1OC	-1%	nt	2
SMILES	ALOX12 inhib	15-hLO-2 inh	PNC assembly inh
COC(=O)/C(=C1/Oc2cc(C)oc(=O)c2S1)C(F)(F)F	-1%	nt	-100*
CCC(C)n1c(SCC(=O)Nc2ccccc2C(F)(F)F)nc2ccsc2c1=O (stereo unspecified)	-9%	-6%	?
CC(=O)N1CCN(c2ccc(NCc3ccc(F)cc3)cc2)CC1	?	25µM*	?
COCCN1C(=O)c2ccc(C(=O)Nc3nccs3)cc2C1=O	-4%	-2%	-111*
O=C1N2CCSC2=NC1(NS(=O)(=O)c1ccccc1)C(F)(F)F (stereo unspecified)	-2%	0%	-17
O=C1/C(=C/c2ccco2)CCc2ccccc21	-9%	nt	-17
CCC(c1nnc(SCC(=O)Nc2cc(Cl)ccc2C#N)n1C1CCCCC1)N(C)C (stereo unspecified)	-1%	nt	-107*
CC(=O)c1sc(N/N=C\c2cccc(Br)c2)nc1C	-17%	nt	-85*
Cc1cc(Cl)c(OCCN2C(=O)NC(C)(C)C2=O)c(Br)c1	-1%	6%	-5
O=C(NC1CCCCC1)C(c1cccnc1)N(C(=O)c1csnn1)C1CCCC1 (stereo unspecified)	-1%	nt	-100*
O=C(CSc1nc2c(sc3ccccc32)c(=O)n1Cc1ccccc1)NCC1CCCO1 (stereo unspecified)	3%	-4%	28
Cc1ccc2c(c1)-c1c(ssc1=S)C(C)(C)N2C(=O)c1ccco1	1%	nt	-100*
C=CCn1c(-c2ccc(Cl)cc2)c[nH]c1=S	-2%	?	-7
COc1cccc(Oc2cncnc2-c2ccc(OC)cc2O)c1	-11%	8%	-28
CC1(C)Cc2c(c(N3CCOCC3)nc3sc4c(NCc5ccccc5)nnnc4c23)CS1	-6%	-25%	20
O=Cc1cccc(Br)c1	0%	-6%	nt
CCC(C)NS(=O)(=O)c1ccc(S(=O)(=O)N2CC=C(c3ccc(F)cc3)CC2)cc1 (stereo unspecified)	3%	nt	-13
O=C(/C=C/c1ccc(O)c(O)c1)OC1C[C@](O)(C(=O)O)C[C@@H](O)[C@H]1O (stereo partly specified)	-2%	2%	nt
CC1(c2ccc(Cl)c(Cl)c2)NC(=S)N2C1NC(=S)N2c1ccccc1 (stereo unspecified)	-19%	?	-23

Screens: PubChem, National Center for Advancing Translational Sciences (NCATS)
